# Reference: the supplement of paper PMC12494721
# Counter-ions that a name gives are not always drawn.
# How the values were obtained:
# Conditions in all cases: incubation time: 27 h, anaerobic, 37 °C;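 for the amine columns active = adjusted P below 0.05 in both replicates with a change the same way and a mean fold change under 0.8 or over 1.25; inactive = the rest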
# [1] = system: Clostridium sporogenes DSM 1664; assay: growth (OD595) fold change vs plate DMSO controls (fold change (ratio)); higher = more growth
# Procedure, shortened: (§1)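 To obtain OD, 595 nm absorbance readings were blank-subtracted, corrected for compound background using 20 µM compound solutions in water, and multiplied by a calibration factor of 5. They came from 96-well mGAM cultures grown anaerobically for 27 h at 37 °C and shaken before reading. Growth is the fold change relative to the median of plate DMSO controls. Two biological replicates were averaged, and fold changes above 1.5 were set to NA.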
# [2] = system: Escherichia coli IAI1; assay: as above
# Procedure, shortened: as §1
# [3] = system: Klebsiella aerogenes DSM 30053; assay: as above
# Procedure, shortened: as §1
# [4] = system: Ruminococcus gnavus DSM 108212; assay: as above
# Procedure, shortened: as §1
# [5] = system: Klebsiella aerogenes DSM 30053; assay: fold change of Histamine concentration vs plate DMSO controls (fold change (ratio)); higher = more amine produced, active = hit call of the paper (significant change in both replicates, either direction)
# Procedure, shortened: (§2)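 Amines were quantified by LC–triple-quadrupole MS in dynamic MRM mode against external calibration curves, with drift correction within each batch. The samples were whole anaerobic mGAM cultures of four gut bacterial strains, grown for 27 h at 37 °C in 80 µL wells and extracted with cold acetonitrile/methanol with 0.1% formic acid, then centrifuged. Values are reported as fold change over DMSO controls on the same plate. The mean of 2 biological replicates is given.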
# [6] = system: Clostridium sporogenes DSM 1664; assay: fold change of Tryptamine concentration vs plate DMSO controls (fold change (ratio)); higher = more amine produced, active = hit call of the paper (significant change in both replicates, either direction)
# Procedure, shortened: as §2
# [7] = system: Ruminococcus gnavus DSM 108212; assay: as above
# Procedure, shortened: as §2
# [8] = system: Escherichia coli IAI1; assay: fold change of Putrescine concentration vs plate DMSO controls (fold change (ratio)); higher = more amine produced, active = hit call of the paper (significant change in both replicates, either direction)
# Procedure, shortened: as §2
# [9] = system: Klebsiella aerogenes DSM 30053; assay: as above
# Procedure, shortened: as §2
# [10] = system: Escherichia coli IAI1; assay: fold change of Cadaverine concentration vs plate DMSO controls (fold change (ratio)); higher = more amine produced, active = hit call of the paper (significant change in both replicates, either direction)
# Procedure, shortened: as §2
# [11] = system: Klebsiella aerogenes DSM 30053; assay: as above
# Procedure, shortened: as §2
# [12] = system: Ruminococcus gnavus DSM 108212; assay: fold change of 2-Phenylethylamine concentration vs plate DMSO controls (fold change (ratio)); higher = more amine produced, active = hit call of the paper (significant change in both replicates, either direction)
# Procedure, shortened: as §2
SMILES,growth [1],growth [2],growth [3],growth [4],fold change of Histamine concentration [5],fold change of Tryptamine concentration [6],fold change of Tryptamine concentration [7],fold change of Putrescine concentration [8],fold change of Putrescine concentration [9],fold change of Cadaverine concentration [10],fold change of Cadaverine concentration [11],fold change of 2-Phenylethylamine concentration [12]
CC1(C)S[C@@H]2[C@H](NC(=O)[C@H](N)c3ccccc3)C(=O)N2[C@H]1C(=O)O [Ampicillin sodium salt] (20 µM),0.00123,0.943,0.726,0.0281,1.2 (inactive),0.0126 (active),0.0802 (active),0.981 (inactive),1.02 (inactive),1.23 (inactive),1.18 (inactive),0.0719 (active)
CCOc1ccccc1C(N)=O [Ethenzamide] (20 µM),1.07,1,1.01,0.956,1.02 (inactive),1.1 (inactive),1.01 (inactive),0.983 (inactive),0.985 (inactive),0.986 (inactive),0.978 (inactive),1.03 (inactive)
Cc1cc2nc3ccc(=[N+](C)C)cc-3sc2cc1N [Tolonium chloride] (20 µM),0.823,0.559,0.55,0.0958,0.959 (inactive),1 (inactive),0.972 (inactive),0.979 (inactive),1 (inactive),1.05 (inactive),0.984 (inactive),0.959 (inactive)
C[C@H](Cc1cc2c(c(C(N)=O)c1)N(CCCO)CC2)NCCOc1ccccc1OCC(F)(F)F [Silodosin] (20 µM),1,1,1.02,1.11,0.918 (inactive),1.08 (inactive),1.01 (inactive),0.941 (inactive),0.992 (inactive),1.02 (inactive),1.02 (inactive),0.999 (inactive)
CNCCC(Oc1ccccc1OC)c1ccccc1 (stereo not drawn) [Nisoxetine hydrochloride] (20 µM),0.994,0.74,0.914,0.975,1.02 (inactive),0.993 (inactive),1.01 (inactive),0.707 (inactive),0.978 (inactive),1.18 (inactive),0.983 (inactive),0.92 (inactive)
CN(C)CCOC(c1ccccc1)c1ccccc1 [Diphenhydramine hydrochloride] (20 µM),0.881,0.994,0.974,1.25,1 (inactive),1.05 (inactive),0.945 (inactive),0.962 (inactive),0.996 (inactive),0.98 (inactive),0.985 (inactive),0.914 (inactive)
Cc1nc2ccccc2n1Cc1ccc(Cl)cc1 [Chlormidazole] (20 µM),0.927,0.947,0.963,0.899,1.06 (inactive),1 (inactive),0.899 (inactive),0.947 (inactive),0.978 (inactive),0.982 (inactive),0.989 (inactive),0.854 (inactive)
OC[C@H]1O[C@@](CO)(OC[C@@]2(OC[C@@]3(O[C@H]4O[C@H](CO)[C@@H](O)[C@H](O)[C@H]4O)O[C@H](CO)[C@@H](O)[C@@H]3O)O[C@H](CO)[C@@H](O)[C@@H]2O)[C@@H](O)[C@@H]1O [Nystose] (50 µM),1.05,1.09,1.02,1.05,1.05 (inactive),1.01 (inactive),1 (inactive),0.999 (inactive),1.01 (inactive),0.958 (inactive),0.995 (inactive),0.994 (inactive)
CC(C)(C)NC[C@H](O)c1ccc(O)c(CO)c1 [Levalbuterol hydrochloride] (20 µM),0.932,0.976,1.01,0.865,0.991 (inactive),0.99 (inactive),0.89 (inactive),1.24 (inactive),0.996 (inactive),0.974 (inactive),0.994 (inactive),0.861 (inactive)
CC(=O)OCC(=O)[C@@]12OC3(CCCC3)O[C@@H]1C[C@H]1[C@@H]3CCC4=CC(=O)C=C[C@]4(C)[C@@]3(F)[C@@H](O)C[C@@]12C [Amcinonide] (20 µM),1.12,1.02,1.02,1.19,1.04 (inactive),0.964 (inactive),1.05 (inactive),1.02 (inactive),0.999 (inactive),1.04 (inactive),0.997 (inactive),1.07 (inactive)
Oc1c(Cl)cc(Cl)c(Cl)c1Cc1c(O)c(Cl)cc(Cl)c1Cl [Hexachlorophene] (20 µM),0,0.943,0.999,0,1.17 (inactive),0.0251 (active),0.0326 (active),0.982 (inactive),1.02 (inactive),1.1 (inactive),1.02 (inactive),0.0393 (active)
NS(=O)(=O)c1cc(C2(O)NC(=O)c3ccccc32)ccc1Cl (stereo not drawn) [Chlorthalidone] (20 µM),0.955,0.977,1,1.17,1.09 (inactive),1 (inactive),1.03 (inactive),0.992 (inactive),1.03 (inactive),0.973 (inactive),0.983 (inactive),1.04 (inactive)
CCN(CC)CCNC(=O)COc1ccc(OC)cc1 [Mefexamide hydrochloride] (20 µM),0.963,1.01,1.08,1.05,0.874 (inactive),1.07 (inactive),1.01 (inactive),1.02 (inactive),0.961 (inactive),1.05 (inactive),1.02 (inactive),0.977 (inactive)
O=C(Cn1c(=O)sc2ccc(Cl)cc21)N1CCN(CCO)CC1 [Tiaramide Hydrochloride] (20 µM),0.912,1,1,0.982,1.01 (inactive),1.08 (inactive),1.07 (inactive),0.959 (inactive),0.993 (inactive),0.963 (inactive),0.991 (inactive),1.13 (inactive)
CCC(=O)[C@@]1(C)[C@H](C)C[C@H]2[C@@H]3CCC4=CC(=O)C=C[C@]4(C)[C@H]3[C@@H](O)C[C@@]21C [Rimexolone] (20 µM),1.08,0.953,1.01,1.07,1.02 (inactive),0.98 (inactive),1.05 (inactive),0.983 (inactive),1 (inactive),1.01 (inactive),0.991 (inactive),1.04 (inactive)
CC(=O)[C@@]1(O)CC[C@H]2[C@@H]3C[C@H](C)C4=CC(=O)C=C[C@]4(C)[C@@]3(F)[C@@H](O)C[C@@]21C [Fluorometholone] (20 µM),1.02,0.986,1.01,1.14,1.05 (inactive),1.05 (inactive),1.08 (inactive),0.992 (inactive),0.968 (inactive),0.957 (inactive),0.983 (inactive),1.14 (inactive)
CCCCN(CCCC)CCCOC(=O)c1ccc(N)cc1 [Butacaine] (20 µM),1.11,1.03,1.02,1,1.03 (inactive),0.973 (inactive),0.951 (inactive),0.955 (inactive),1.01 (inactive),1.02 (inactive),1 (inactive),0.913 (inactive)
Cc1ccc(/C(=C\CN2CCCC2)c2ccccn2)cc1 [Triprolidine hydrochloride] (20 µM),1.08,1.01,0.998,1.1,1.05 (inactive),1.02 (inactive),1.01 (inactive),1.09 (inactive),1.02 (inactive),0.797 (inactive),0.987 (inactive),0.986 (inactive)
CC(C)(O)c1ccccc1CC[C@@H](SCC1(CC(=O)O)CC1)c1cccc(/C=C/c2ccc3ccc(Cl)cc3n2)c1 [Montelukast] (20 µM),0.909,1,1.02,0.923,1.07 (inactive),0.587 (active),0.851 (inactive),0.994 (inactive),1.05 (inactive),1.03 (inactive),1.01 (inactive),0.842 (inactive)
CC=C(C)C(=O)OC1C(OC(C)=O)C2(CO)C(O)CC3(C)C(=CCC4C5(C)CCC(OC6OC(C(=O)O)C(OC7OC(CO)C(O)C(O)C7O)C(O)C6OC6OC(CO)C(O)C(O)C6O)C(C)(CO)C5CCC43C)C2CC1(C)C (stereo not drawn) [Beta-Escin] (20 µM),0.94,1,1.01,1.01,1.01 (inactive),0.988 (inactive),0.982 (inactive),0.986 (inactive),0.994 (inactive),1.01 (inactive),1 (inactive),0.953 (inactive)
Cc1cc2cc3c(C)cc(=O)oc3c(C)c2o1 [Trioxsalen] (20 µM),1.03,1.14,0.991,1.02,1.08 (inactive),0.974 (inactive),0.966 (inactive),1.13 (inactive),0.997 (inactive),1.03 (inactive),0.985 (inactive),0.936 (inactive)
CCCN1CCCC[C@H]1C(=O)Nc1c(C)cccc1C [Ropivacaine hydrochloride] (20 µM),1.02,0.971,0.964,0.779,1.13 (inactive),1.13 (inactive),1.02 (inactive),0.946 (inactive),1.04 (inactive),1.03 (inactive),0.961 (inactive),1.01 (inactive)
CN(C)C/C=C(/c1ccc(Br)cc1)c1cccnc1 [Zimelidine dihydrochloride monohydrate] (20 µM),0.928,0.997,0.991,1.03,1.01 (inactive),1.03 (inactive),0.987 (inactive),0.804 (inactive),0.993 (inactive),1.49 (active),0.978 (inactive),1.04 (inactive)
CCN(CCCCOC(=O)c1ccc(OC)c(OC)c1)C(C)Cc1ccc(OC)cc1 (stereo not drawn) [Mebeverine hydrochloride] (20 µM),0.955,1.25,0.995,0.632,0.903 (inactive),1.01 (inactive),0.985 (inactive),1.15 (inactive),1.05 (inactive),1.04 (inactive),1.02 (inactive),1.01 (inactive)
